VACV mCherry inh – qHTS for Stage-Specific Inhibitors of Vaccinia Orthopoxvirus: mCherry Reporter Primary qHTS; Vaccinia virus mCherry reporter infection, fluorescence; Potency, µM (doses to about 36.5 µM), for inactives: at the top dose activity change, negative = inhibition, most hits filed as inhibitors; actives 0.63% (n = 310,000); AID 720579, 2013; calls by dose curve; tested in A549 cells; further: nearly all actives have a fitted effect of over 35% in size
VACV Venus inh – qHTS for Stage-Specific Inhibitors of Vaccinia Orthopoxvirus: Venus Reporter Primary qHTS; Vaccinia virus Venus reporter expression, fluorescence; Potency, µM (series often up to 36.5 µM), inactives show at the highest dose activity change, negative = inhibition, hits mostly inhibitors; actives 0.46% (n = 330,000); AID 720580, 2013; calls by dose curve; tested in A549 cells; further: nearly all actives have a fitted effect of over 30% in size
FMDV inh – High Throughput Screening for Foot and Mouth Disease Virus Antivirals; FMDV antiviral cell-based qHTS; Potency, µM (top dose mostly 57.9 µM), for inactives: at the top dose activity change, negative = inhibition, most hits filed as inhibitors; actives 1.2% (n = 410,000); AID 1159524, 2015; calls by dose curve; tested in HEK293T cells; further: read-out not given here; nearly all actives have a fitted effect of over 45% in size
Giardia FBPA inh-1 – qHTS Assay for Inhibitors of Fructose-1,6-bisphosphate Aldolase from Giardia Lamblia | A8B2U2 | purified Giardia FBPA | AID 2451, 2010 | Potency, µM (titrated, usually from 59.6 µM), for the others: at the top dose activity, negative = inhibition, usual class: inhibitors | actives 0.71% (n = 290,000); further: nearly all actives have a fitted effect of over 55% in size
Target sequence (A8B2U2 whole entry, looked up): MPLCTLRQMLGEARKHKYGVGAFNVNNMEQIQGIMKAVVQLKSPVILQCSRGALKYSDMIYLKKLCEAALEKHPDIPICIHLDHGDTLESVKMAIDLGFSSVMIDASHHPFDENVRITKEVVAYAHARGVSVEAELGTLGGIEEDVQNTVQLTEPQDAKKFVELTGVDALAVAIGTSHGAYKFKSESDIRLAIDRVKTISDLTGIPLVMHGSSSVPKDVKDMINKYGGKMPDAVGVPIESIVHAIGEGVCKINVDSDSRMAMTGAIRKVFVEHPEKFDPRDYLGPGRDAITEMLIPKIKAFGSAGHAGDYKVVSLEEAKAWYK
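Giardia FBPA (40 nM reagent) was preincubated 10 min at RT with compound (up to 57.5 uM final), then substrate plus GAPDH/TPI/NAD/arsenate coupling system with diaphorase/resazurin was added; resorufin fluorescence (525/598 nm) was read after 20 min.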
Giardia growth – qHTS Assay for Inhibitors of Fructose-1,6-bisphosphate Aldolase from Giardia Lamblia: Giardia lamblia growth inhibition. actives 5% (n = 1,500). shares compounds with Giardia FBPA inh-1. Potency, µM (titrated, usually from 57.5 µM), for the others: at the top dose activity change, negative = inhibition, most hits filed as inhibitors. Giardia lamblia trophozoite growth inhibition;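 further: trophozoites exposed to compound for 48 h at 37 °C; nearly all actives have a fitted effect of over 70% in size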
Mammalian tox – qHTS Assay for Inhibitors of Fructose-1,6-bisphosphate Aldolase from Giardia Lamblia: Mammalian cellular toxicity; mammalian cell viability counter-screen, qHTS; Potency, µM (highest dose often 57.5 µM), for the others: at the top dose viability change, negative = toxicity, usual class: inhibitors; shares compounds with Giardia FBPA inh-1; actives 4% (n = 1,500);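 further: Chinese hamster ovary cells used as mammalian cytotoxicity surrogate; viability measured as cellular ATP by luminescence; compound exposure lasted 48 h before reading; nearly all actives have a fitted effect of over 60% in size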
Giardia FBPA inh-2 – qHTS Assay for Inhibitors of Fructose-1,6-bisphosphate Aldolase from Giardia Lamblia: Primary screen confirmation; actives 5% (n = 1,500); purified Giardia aldolase enzyme activity, qHTS; Potency, µM (top dose mostly 57.5 µM), for the others: at the top dose activity change, negative = inhibition, usual class: inhibitors; shares compounds with Giardia FBPA inh-1; further: nearly all actives have a fitted effect of over 45% in size
Rabbit aldolase – qHTS Assay for Inhibitors of Fructose-1,6-bisphosphate Aldolase from Giardia Lamblia: Rabbit FBPA Selectivity | AID 2794, 2010 | shares compounds with Giardia FBPA inh-1 | Rabbit muscle FBPA enzyme inhibition, selectivity counter-screen | actives 4% (n = 1,500) | Potency, µM (series often up to 57.5 µM), inactives show at the highest dose activity, negative = inhibition, usual class: inhibitors; further: nearly all actives have a fitted effect of over 60% in size
Target sequence (P00883 whole entry, looked up): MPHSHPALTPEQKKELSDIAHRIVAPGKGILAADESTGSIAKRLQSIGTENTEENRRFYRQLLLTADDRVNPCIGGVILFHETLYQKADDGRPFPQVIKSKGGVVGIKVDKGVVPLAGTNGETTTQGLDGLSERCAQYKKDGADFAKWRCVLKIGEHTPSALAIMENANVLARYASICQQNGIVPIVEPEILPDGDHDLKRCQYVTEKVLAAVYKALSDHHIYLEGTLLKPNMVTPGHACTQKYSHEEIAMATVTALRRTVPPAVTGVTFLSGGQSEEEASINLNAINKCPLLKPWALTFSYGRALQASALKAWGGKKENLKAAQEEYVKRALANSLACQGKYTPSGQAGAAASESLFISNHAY
GAPDH counter – qHTS Assay for Inhibitors of Fructose-1,6-bisphosphate Aldolase from Giardia Lamblia: Coupling assay counterscreen confirmation; GAPDH coupling enzyme counterscreen, biochemical, qHTS; actives 6% (n = 1,500); AID 2795, 2010; Potency, µM (series often up to 57.5 µM), without a hit: at the top dose activity change, negative = inhibition, actives largely listed as inhibitors; shares compounds with Giardia FBPA inh-1; further: nearly all actives have a fitted effect of over 55% in size
* marks the source's active call; other numbers are inactive results; i = inactive; u = inconclusive; x = not tested or not shown; ! = not active in a repeat; [ ] = another dose, or the depositor's remark. Shown are actives, neighbours in structure and some others; about 2.2% of the full set was active somewhere. Unless noted, the call rests on the fitted dose curve; in most records, active means well fitted curve in the direction sought with a large enough effect; inconclusive means small, poorly fitted or top-dose-only effect, or another doubt; inactive means no such curve, though single readings can be large; an effect the other way counts as inactive or inconclusive. On the % scale 0 is the no-effect control and ±100 the full control effect; potency means the concentration at half of the fitted maximal effect.

SMILES | VACV mCherry inh | VACV Venus inh | FMDV inh | Giardia FBPA inh-1 | Giardia growth | Mammalian tox | Giardia FBPA inh-2 | Rabbit aldolase | GAPDH counter
CCn1c(C)cs/c1=N\S(=O)(=O)c1ccccc1 | i | -7% | 30% | x | x | x | x | x | x
N#Cc1c(N)sc(=S)c2c1CCN(Cc1ccccc1)C2 | x | x | x | 1.3µM* | 15%[38.3 µM] | -8% | 32µM* | u | 32µM*
O=C(NCCc1nc2ccccc2n1CCOc1cccc2ccccc12)C1CCCCC1 | -14% | -26% | x | x | x | x | x | x | x
Cc1cccc(N2CCN(C(=O)CCN3C(=S)NC(C)(C)CC3C)CC2)c1C (configuration not stated) | -21% | -11% | u | -5% | x | x | x | x | x
O=C(CNCc1cccs1)Nc1ccc(N2CCCCCC2)cc1 | -27% | -13% | 13% | 18µM* | u | -11% | -15% | -14% | -13%
CCCCc1nc(Cl)c(CO)n1Cc1ccc(-c2ccccc2-c2nn[nH]n2)cc1 | -11% | -14% | -22% | 13µM*! | u | 6% | 12% | 26% | 20%
Cc1cc(C)c2nc(-c3ccccn3)cc(C(=O)NCCc3ccc(S(N)(=O)=O)cc3)c2c1 | i | -17% | 14% | 18µM* | 3%[10.4 µM] | -1% | -1% | 3% | 15%
CC(=O)N1CCN(CC(O)COc2ccc(Br)cc2)CC1 (configuration not stated) | x | x | -9% | 28µM* | u | 8% | 4% | 13% | 2%
CCN1CCc2c(sc(N)c2C#N)C1 | -1% | 8% | -23% | u | x | x | x | x | x
O=C(CN1CCN(S(=O)(=O)c2ccc(F)cc2)CC1)c1ccc(O)c(O)c1 | -4% | -1% | -19% | 20µM* | -6% | -13% | -29% | -17% | 2%
O=C1C(Cl)=C(NC(=O)c2ccccc2)C(=O)C(Cl)=C1NC(=O)c1ccccc1 | u | u | 28µM* | 5.6µM* | -12% | u | 0.79µM* | 3.5µM* | 1.4µM*
O=C(Oc1ccc[nH]c1=O)c1cccc(Cl)c1 | i | -12% | -14% | -18% | 15%[38.3 µM] | 10% | 0.52µM* | u | 33µM*
Cc1ccc(C)c(CN2C[C@H](Sc3nc4ccccc4[nH]3)C[C@H]2C(=O)N2CCCN(C)CC2)c1 | -18% | -9% | 10% | x | x | x | x | x | x
C=CCNC(=S)N/N=C1\CCS(=O)(=O)c2ccccc21 | x | x | 2% | 7.1µM* | -19% | 12% | 12% | 8% | 5%
CCOC(=O)c1cccc(NC(=O)c2ccc3c(c2)OCO3)c1 | -22% | -26% | 21% | -1% | x | x | x | x | x
CCN(c1ccccc1)S(=O)(=O)c1ccc(C(=O)Nc2nnc(CSC)o2)cc1 | u | u | -22% | 16µM* | 5%[10.4 µM] | -3% | 5% | 18% | 13%
CN(C)c1ccc(/C=C2\CCc3cc(N)ccc32)cc1 | -17% | -5% | x | x | x | x | x | x | x
CSc1nc(NC(C)C)nc(NC(C)C)n1 | -2% | -20% | -10% | 7% | x | x | x | x | x
C[C@H](N)C(=O)N1CCC(C(=O)N[C@@H](Cc2ccccc2)C(=O)Nc2ccc(F)cc2)CC1 | -6% | -7% | -16% | 16µM* | -26% | 12% | -2% | -3% | 3%
Cc1ccc(C23CC4CC(CC(CN)(C4)C2)C3)cc1 | u | u | u | 4% | x | x | x | x | x
CN1C(=O)NC(=O)/C(=C/c2ccc([N+](=O)[O-])o2)C1=O | 30% | 88% | u | 18µM* | u | -2% | u | u | u
COc1ccccc1C1CN(Cc2ccc(Sc3nncn3C)o2)Cc2ccccc2O1 (configuration not stated) | -13% | -7% | -3% | x | x | x | x | x | x
O=C(O)c1ccc(N/N=C/c2ccc(C(F)(F)F)cc2)cc1 | -9% | -13% | u | 7% | x | x | x | x | x
Cc1ncc2c(c1CNC(=O)c1ccc3c(c1)OCO3)CCN(C(=O)c1coc3c1C(=O)CCC3)C2 | -7% | 2% | 8% | x | x | x | x | x | x
Cc1cccnc1Nc1nc(-c2ccc(O)c(O)c2)cs1 | x | x | 0% | 10µM* | -18% | -3% | -19% | -29% | -14%
SMILES | VACV mCherry inh | VACV Venus inh | FMDV inh | Giardia FBPA inh-1 | Giardia growth | Mammalian tox | Giardia FBPA inh-2 | Rabbit aldolase | GAPDH counter
Cc1ccc(NC(=O)CN2CCC(NC(=O)c3ccccc3F)CC2)cc1C | x | x | -4% | 18µM* | u | -2% | 0% | 1% | 7%
O=c1c2ccccc2n2c(=S)[nH]nc2n1-c1ccccc1 | i | -8% | -16% | 7.1µM* | -8% | 4% | 6% | 14% | 15%
Nc1cc2nc3ccccc3oc-2cc1=O | u | u | 13% | 18µM* | -5%[10.4 µM] | -14% | u | -23% | u
O=c1c2nc(Br)n([C@@H]3O[C@@H]4CO[P@@](O)(=S)O[C@H]4[C@H]3O)c2nc2[nH]c(-c3ccccc3)cn12 | x | x | x | -23% | x | x | x | x | x
COc1ccc(CNC(=O)Cn2nc(C(F)(F)F)c(Br)c2C)cc1 | x | x | -15% | -1% | x | x | x | x | x
CCOC(=O)[C@]12CCC=C1N(Cc1ccco1)C(=O)[C@H](CC(=O)NCc1ccc(OC)c(OC)c1)C2 | 37% | -4% | -21% | x | x | x | x | x | x
CCOC(=O)Cc1csc(NC(=O)COc2ccccc2)n1 | x | x | u | 3% | x | x | x | x | x
Cc1nc(Sc2nnnn2C2CC2)c2c(-c3ccccc3)csc2n1 | u | -28% | x | x | x | x | x | x | x
O=C1C=C(N2CC2)c2ccccc2C1=O | u | -5% | u | x | x | x | x | x | x
O=C(Nc1cccn2ncnc12)C(F)(F)F | i | 1% | -17% | 0% | x | x | x | x | x
CCn1nc(C)cc1-c1n[nH]c(=S)n1N | x | -3% | -14% | 7.1µM* | 17% | 21% | 7% | -3% | 14%
COc1ccccc1CNC1CCCc2ccccc21 (configuration not stated) | -10% | -1% | -2% | 16µM* | u | 0% | 3% | 4% | 10%
Cn1c(=O)[nH]c(=O)c2[nH]c(CN3CCN(Cc4ccccc4)CC3)nc21 | i | 1% | 0% | -24% | x | x | x | x | x
Cc1oc(-c2ccccc2NC(=O)c2ccsc2)nc1CN(C)Cc1ccc2c(c1)CCCN2C | -2% | -12% | 3% | x | x | x | x | x | x
COc1ccc(OC)c(NC(=O)C2C3CCC(C3=C(C)C)C2C(=O)O)c1 (configuration not stated) | -4% | 11% | -2% | 3.5µM* | -8%[38.3 µM] | -6% | u | u | u
CCCC(=O)N(Cc1cc(=O)[nH]c2ccccc12)c1ccc(OC)cc1 | u | -13% | -16% | -3% | x | x | x | x | x

Assay outcomes as filed in PubChem.
